PubChem BioAssay AID504648 (National Center for Advancing Translational Sciences (NCATS), 2011)
About 610 (0.16%) of roughly 390,000 compounds were called active. Not shown: some 4% with an inconclusive outcome. For the sample, actives were picked, then their nearest neighbours and some compounds at random. Unmarked numbers belong to inactive results. Calls follow the shape of the dose curve; as a rule, active = well fitted inhibition curve with a large enough effect; inconclusive = small, poorly fitted or top-dose-only effect, or effect the other way, or another doubt; inactive = no such curve, though single readings can be large or run the other way.

Assay: Nrf2 qHTS screen for inhibitors: counterscreen for cytotoxicity
Conditions: A549 ARE-Fluc cells, CellTiter-Fluor viability, 18-24 h; series mostly up to 46 µM; activity change, negative = cytotoxicity: at the top concentration
Description: NIH Molecular Libraries Probe Production Network [MLPCN]
NIH Chemical Genomics Center [NCGC]
Assay Provider: Shyam Biswal, Johns Hopkins University
Nrf2 is a transcription factor that maintains cellular redox homoestasis and protects cells from xenobiotics. Nrf2 binds to the antioxidant response element (ARE) to induce gene expression of a broad spectrum of genes that encode for antioxidants. […] Finding a small molecule that act as an inhibitor of Nrf2 function would represent a novel therapeutic target that could lead to improvement in survival of patients undergoing chemo- and/or radio- therapy.
So here we implemented a counterscreen to weed out the cytotoxic compounds.
1. Shibata, T., et al., Genetic Alteration of Keap1 Confers Constitutive Nrf2 Activation and Resistance to Chemotherapy in Gallbladder Cancer. Gastroenterology, 2008.
2. Sjoblom, T., et al., The consensus coding sequences of human breast and colorectal cancers. Science, 2006. 314(5797): p. 268-74.
NCGC Assay Protocol Summary:
A concentration-response assay was performed with A549 ARE_Fluc cells which are suspended in 5% FBS OPTI-MEM. Five uL were dispensed into 1536-well white TC-treated plate using the Kalypsys dispenser to achieve a density of 5000 cells/well in all columns except column 1. The plate is incubated at 37deg C at 5% CO2 for 2 hours before 23 nL of compounds are added with the Kalypsys pin tool equipped with a 1,536-pin array containing 10-nL slotted pins (FP1S10, 0.457-mm diameter, 50.8 mm long; V&P Scientific). The control compounds Budesonide and Staurosporine are both added at a concentration of 2mM and Budesonide is also added as a 1:10 titration, starting at 200uM, to achieve dose-response. After an 18-24 hour incubation at 37deg C at 5% CO2, 5ul of medium is added to column 1. Afterwards 1ul of 5x of CellTiter-Fluor (Promega) is added to every well. The plate is then incubated at 37deg C at 5% CO2 for 30 minutes before they are read on the ViewLux (Perkin Elmer) for a fluorescent read Ex=405(10)/Em=525(10) for a 3 second exposure, 2x binning, and high gain. Then 3 uL of 3x BugLite is dispensed into all wells and the plate is incubated at ambient room temperature for 15 minutes. Afterwards another ViewLux read is performed using the clear filter to get a luminescent read with the settings of 40 second exposure, 2x binning, and high gain. Cytotoxicity is assessed through the first fluorescent read and then biochemical activity against Nrf2 is measured in the luminescent read.
% is scaled to controls: 0 for no effect and ±100 for the full control effect; potency is read from the fitted curve at half-maximal effect.

Structure (SMILES) | activity change, negative = cytotoxicity | Potency
CCN1/C(=C/C(=S)Nc2ccccc2)Sc2ccccc21 | – | 16.4 µM (active)
CC1CCCCN1CC(=O)N1CCCc2c1c(=O)oc1ccc(OCc3ccccc3)cc21 (stereo not given) | -12% | –
O=C(O)C1CC=CC2CCN(C3CCCCC3)C(=O)C21 (stereo not given) | -2.71% | –
COc1ccc(C(=O)N(Cc2ccccc2)Cc2ccc(OC)c(COc3ccc(NC(C)=O)cc3)c2)c(O)c1 | 10.5% | –
Cc1c(C)n(Cc2ccc(Cl)cc2)c2ccc(C(=O)NCCc3ccc(S(N)(=O)=O)cc3)cc12 | -0.406% | –
Cc1c(C=O)n(C)n(-c2ccccc2)c1=O | -0.443% | –
COc1cccc(C2CC(c3ccccc3)=NN2S(=O)(=O)c2ccccc2)c1OC (stereo not given) | -2.21% | –
CCOc1ccc(Br)cc1CSC(=N)N | – | 20.6 µM (active)
COc1ccccc1NC(=O)CSC1=Nc2ccccc2C2=NC(CC(=O)NCc3cccs3)C(=O)N12 (stereo not given) | 0.335% | –
Cc1ccc(-c2nnc3ccc(SCC(N)=O)nn23)cc1 | -12.6% | –
COc1ccc2c(CNCCc3ccccc3C)c(C(=O)O)n(Cc3ccccc3C)c2c1 | 2.98% | –
CCCN(CCC)C(=O)C1CCCN(c2ncnc3c2nc2n3CCCCC2)C1 (stereo not given) | -13.8% | –
O=C(CCC1N=C2c3ccccc3N=C(SCc3ccccc3F)N2C1=O)NCCc1ccccc1 (stereo not given) | -0.915% | –
CN(C)Cc1cn(-c2ccccc2)nc1-c1ccccc1 | -0.545% | –
C/C(=N\NC(=O)Cc1ccc(Cl)cc1)c1ccccn1 | – | 2.31 µM (active)
C=C1CCN(Cc2ccc(OC)cc2)S(=O)(=O)c2ccccc21 | 1.54% | –
O=C(Nc1cccc2cccnc12)C(F)(F)F | 3.12% | –
O=C(CNC(=O)c1ccccc1)OC(C(=O)Nc1cc([N+](=O)[O-])ccc1F)c1ccccc1 (stereo not given) | -1.23% | –
Cc1cccc(C)c1-n1c(C)cc(/C=C2\C(=O)NN(c3ccccc3)C2=O)c1C | – | 20.6 µM (active)
N#Cc1nc(NCc2ccc(Cl)c(Cl)c2)c2ncn(CCCO)c2n1 | -7.77% | –
Cc1cc(Nc2cccc(C(F)(F)F)c2)nc2ccc(NC(=O)c3ccc(=O)[nH]c3)cc12 | -1.16% | –
O=C(Nc1nnc(S(=O)(=O)N2CCCc3ccccc32)s1)c1cccc(F)c1 | -0.547% | –
O=C(COc1ccccc1)Nc1ccc(N2CCN(C(=O)c3cccs3)CC2)cc1 | -1.48% | –
C/C=C/c1ccc(OCCOc2ccc(C=O)cc2OC)c(OC)c1 | -2.78% | –
O=C(NCc1ccccn1)[C@]1(C(F)(F)F)C[C@H](CCc2ccccc2)CCCO1 | -1.56% | –

Structure (SMILES) | activity change, negative = cytotoxicity | Potency
Cc1cc2c(s1)c1cnn(Cc3c(F)cccc3Cl)c(=O)c1n2C | -1.2% | –
COc1ccc(C2=NC(c3ccncc3)=Nc3ccc(Br)cc3N2)cc1 | 4.44% | –
C=CCNC(=O)c1ccc2nc(-c3ccco3)c(-c3ccco3)nc2c1 | 1.69% | –
COc1cccc(C2c3c(ncn(-c4cccc(Br)c4)c3=N)Oc3ccc4ccccc4c32)c1 (stereo not given) | -1.13% | –
O=S1(=O)N=C(Oc2cccc(Br)c2)c2ccccc21 | 0.501% | –
Cc1cc(C)c(NC(=O)Cn2c(SCC(=O)NCc3ccccc3)nc3ccccc32)c(C)c1 | -9.69% | –
COc1ccc(CCn2c3c(c(=O)[nH]c2=S)CN(C(C)C)CN3)cc1OC | -0.515% | –
O=C(NC(Nc1nc2ccc([N+](=O)[O-])cc2s1)(C(F)(F)F)C(F)(F)F)c1ccccc1 | – | 10.3 µM (active)
Oc1ccc(Cl)cc1C1C=C(c2ccc3c(c2)OCO3)NC(c2ccc(F)c(Br)c2)N1 (stereo not given) | -3.09% | –
Cc1ccc(S(=O)(=O)Nc2ccccc2CNc2c(C)n(C)n(-c3ccccc3)c2=O)cc1 | 3.84% | –
COc1ccccc1C(=O)OCc1cc(=O)n2nc(-c3cccs3)sc2n1 | -1.04% | –
COC(=O)C(CC(C)C)NS(=O)(=O)c1cc(Br)ccc1Br (stereo not given) | 0.0452% | –
Cc1ccc(F)c(NC(=O)CCOc2ccccc2C)c1 | 4.07% | –
CCN(CC)/[N+]([O-])=N/Oc1cc(O/[N+]([O-])=N/N2CCCC2CO)c([N+](=O)[O-])cc1[N+](=O)[O-] (stereo not given) | -4.52% | –
Cc1cc(C)cc(NC(=O)CCS(=O)(=O)c2cc3c4c(c2)CCN4C(=O)CC3)c1 | 4.58% | –
CC(=O)Nc1cc(C(=O)NCc2ccc(F)cc2)ccc1Sc1ccc(F)cc1 | -2.42% | –
O=C(/C=C/c1ccc([N+](=O)[O-])o1)NNC(=O)c1ccc(F)cc1 | – | 14.6 µM (active)
Cc1cc(Nc2cc(N3CCN(C)CC3)nc(Sc3ccc(NC(=O)C4CC4)cc3)n2)n[nH]1 | -6.27% | –
Cc1cc(C)n2ncc(C(=O)Nc3cccc(C#N)c3)c2n1 | -5.38% [at 9.26 µM] | –
O=C(NCc1nnc(C(=O)Nc2ccc(C(F)(F)F)cc2Cl)o1)c1ccccc1 | -5.57% | –
Cc1ccc(CNS(=O)(=O)c2ccc(C(=O)N(C)C)s2)cc1 | 10.7% | –
NS(=O)(=O)c1ccc(-c2ccc(/C=C3\SC(=O)NC3=O)o2)cc1 | – | 11.6 µM (active)
O=C(Nc1ncc([N+](=O)[O-])s1)C1COc2ccccc2O1 (stereo not given) | – | 20.6 µM (active)
O=C(c1ccc2c(=O)n(Cc3ccco3)c(=S)[nH]c2c1)N1CCCC1 | -3.84% | –
COC(=O)c1ccccc1S(=O)(=O)Nc1ccc(OC)cc1 | 2.48% | –

Structure (SMILES) | activity change, negative = cytotoxicity | Potency
Cc1ccc(NC(=O)C(Cc2ccccc2)NS(=O)(=O)c2ccc3c(c2)oc(=O)n3C)cc1C (stereo not given) | -0.129% | –
COc1ccc(Cn2c(C(=O)O)c(CNCc3cccc(OC)c3)c3ccc(C)cc32)cc1 | – | 8.2 µM (active)
COc1cc(OC)c2ccc(=O)oc2c1C(CCN1CCN(c2ccccc2)CC1)c1ccc2c(c1)OCO2 (stereo not given) | – | 23.1 µM (active)
COc1ccc(C2/C=C\CN(C(=O)c3ccc(C)cc3)C(Cc3ccccc3)C(=O)N2Cc2ccc(F)cc2)cc1 (stereo not given) | -13% | –
Cc1ccc(Cn2ncc3c4sc(C)cc4n(C)c3c2=O)c(C)c1 | -0.122% | –
O=C1C2C(c3ccccc3)CC=CC2C(c2ccoc2)N1Cc1ccccc1 (stereo not given) | -12.7% | –
CC(=O)NC(c1cccs1)c1cc(Cl)c2cccnc2c1O (stereo not given) | -15.6% | –
CCc1ccc(NC(=O)N2CCN(C(=O)c3nsc4ccccc34)CC2)cc1 | -8.29% | –
Cc1oc2c(c1C(=O)N1CCOCC1)C(=O)c1ccccc1C2=O | – | 16.4 µM (active)
COc1ccc(-c2ccc3ncnc(NCc4cccs4)c3c2)cc1OC | 0.721% | –
CC(=O)c1ccc(NC(=O)CSc2c(C(C)C)cnc3c2c(=O)n(C)c(=O)n3C)cc1 | 0.808% | –
CCOC(=O)c1c(C)[nH]c(C)c1S(=O)(=O)N(C)CC(=O)N1CCN(c2ccccc2)CC1 | -2.2% | –
CCOC(=O)c1c(SCC(=O)Nc2cccc(C)c2C)nc(=O)[nH]c1C | 5.98% | –
N#Cc1ccc(OC2=NS(=O)(=O)c3ccccc32)cc1 | 8.95% | –
CCc1ccccc1NC(=O)N1CCN(C(=O)c2nsc3ccccc23)CC1 | 7.86% | –
CC(=O)Nc1ccc(S(=O)(=O)N2N=NC3C2C2CC4C3(CN(C(=O)OC(C)(C)C)S4(=O)=O)O2)cc1 (stereo not given) | 3.82% | –
Oc1ccc(Cl)cc1C1C=C(c2ccc3c(c2)OCO3)NC(c2c(F)cccc2Cl)N1 (stereo not given) | -10.7% | –
COC(=O)c1ccc(OC)c(Cn2c(=O)n(Cc3ccccc3)c(=O)c3c2c2cc(OC)ccc2n3C)c1 | 2.6% | –
O=[S+]([O-])(c1ccc(OC(F)(F)F)cc1)N1CCN([S+](=O)([O-])c2ccc3c(c2)OCCO3)CC1 | -2.24% | –
CNC(=O)c1ccsc1NC(=O)c1ccc(S(=O)(=O)N2CCc3ccccc32)cc1 | -1.06% | –
CCOc1ccc(CNCc2c(C(=O)O)c(C)n(Cc3cccc(OC)c3)c2C)cc1OC | 0.69% | –
CCOc1ccc(CC(=O)NCCc2csc3nc(-c4ccccc4F)nn23)cc1 | 2.29% | –
N#CN1CCC(NS(=O)(=O)c2cccc(F)c2)C1 (stereo not given) | 2.73% | –
COC(=O)c1ccccc1NC(=O)c1ccc(C#N)cc1 | 3.57% | –
Cn1nnnc1Sc1ncnc2scc(-c3ccccc3[N+](=O)[O-])c12 | -8.01% | –

Structure (SMILES) | activity change, negative = cytotoxicity | Potency
O=C1c2ccccc2C(=O)N1c1ccc(S(=O)(=O)N2CCOCC2)c2ccccc12 | 9.66% | –
O=c1ccc2c(-c3ccccc3S(=O)(=O)O)c3ccc(O)c(O)c3oc-2c1O | – | 13 µM (active)
COc1ccc(C2Nc3ccccc3C(=O)N2Cc2ccco2)cc1COc1cccc(NC(C)=O)c1 (stereo not given) | -11.8% | –
COc1ccc(C2Nc3ccccc3C(=O)N2Cc2ccc(CNC(=O)CO)cc2)cc1COc1ccc(NC(C)=O)cc1 (stereo not given) | -0.576% | –
CCOc1ccc(NC(=O)c2c(NCc3cccc(OC)c3OC)sc3c2CCC3)cc1 | -1.02% | –
COc1cccc(OC2=NS(=O)(=O)c3ccccc32)c1 | 8.49% [at 65.3 µM] | –
CCC(C)Nc1oc(-c2ccc(COc3ccc(Cl)cc3)o2)nc1C#N (stereo not given) | -11.5% | –
Cc1c(Cl)cccc1-c1ccc(CNCCCSc2nnnn2C)o1 | -10.9% | –
COc1ccc(CN2CCC(=O)c3ccccc3S2(=O)=O)cc1 | 0.19% | –
NS(=O)(=O)c1ccc2nc(NC(=O)COc3ccccc3)sc2c1 | 5.87% | –
CCc1cccc(NC(=O)c2cnc(N3CCOCC3)c3ccccc23)c1 | -2.22% | –
O=[N+]([O-])c1ccc(S(=O)(=O)N2CCN(c3nc(-c4ccccc4)nc4ccccc34)CC2)cc1 | 10.7% | –
CCc1ccc(NC(=O)Cn2c(=O)n(CCC(=O)NCc3ccc4c(c3)OCO4)c(=O)c3ccccc32)cc1 | -0.967% | –
COc1ccc(Br)cc1C1C2C=CCC(C)C2C(=O)N1Cc1ccccc1 (stereo not given) | -9.11% | –
O=[S+]([O-])(c1ccc2c(c1)OCCO2)N1CCN([S+](=O)([O-])c2c(Cl)cc(Cl)cc2Br)CC1 | -1.37% | –
CCOC(=O)CC1C(=O)NCCN1c1nc2c(C)cccn2c(=O)c1/C=C1\SC(=S)N(C(C)CC)C1=O (stereo not given) | – | 20.6 µM (active)
CC(=O)OCC(NC(=O)C(Cc1ccccc1)NC(=O)OC(C)(C)C)C1OC(n2ccc(=O)[nH]c2=O)C(OC(C)=O)C1OC(C)=O (stereo not given) | -1.95% | –
CCCn1c2ccccc2c2cnn(CC(=O)N3CCCC(C(=O)OCC)C3)c(=O)c21 (stereo not given) | 11% | –
C=C1CCN(C(CC(C)C)C(=O)NCc2cc(OC)c(OC)c(OC)c2)S(=O)(=O)c2ccccc21 (stereo not given) | 10.7% | –
Cc1ccc(-c2nc3ccccn3c2Nc2ccc(F)cc2)o1 | -3.31% | –
COc1ccc(CN(Cc2ccccc2)C(=O)c2ccc(O)cc2)cc1COc1ccc(NC(C)=O)cc1 | 0.528% | –
Cc1onc(-c2ccc(F)cc2F)c1C(=O)Nc1cccc(C(F)(F)F)c1 | 2.97% | –
Cc1ccc(OCCn2c(CNc3ccccc3C)nc3ccccc32)cc1 | -8.35% | –
Cc1ccc(CNC(=O)C2(C(F)(F)F)C/C(=C\CCO)CCCO2)o1 (stereo not given) | -0.0353% | –
Cc1ccc(-c2nc(SCc3ccc(Br)cc3)n3[nH]c(=O)cc3n2)cc1 | 12.3% | –
